Screening results deposited in PubChem BioAssay by several laboratories.
CCHF vOTU inh – CCHFV vOTU protease inhibitors, primary screen, biochemical, Pep-AMC substrate, fluorescence; Crimean-Congo hemorrhagic fever virus L polyprotein viral ovarian tumor (vOTU) protease …; inhibition, % at 11.5 µM; 370,000 tested, 0.55% active; AID 651958, 2012; note: 0% = vehicle wells with enzyme and 100% = no enzyme wells
GDH-TPI inh – GDH-TPI coupling enzyme inhibitors, primary screen, artefact control for M. tuberculosis FBA inhibitor project, biochemical, absorbance, full deck | GDH-TPI coupled enzyme counterscreen, NADH absorbance | inhibition, % at 4.8 µM | 360,000 tested, 1.2% active | AID 588335, 2011;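 note: 0% = DMSO wells and 100% = wells lacking the enzyme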
RecA splice inh – Mtb RecA intein splicing inhibitors, primary screen, biochemical, fluorescence, HTS; cell-free RecA intein splicing; inhibition, % (test concentration not listed); 290,000 tested, 0.75% active; Protein RecA (Mycobacterium tuberculosis (strain ATCC 25618 / H37Rv)), P9WHJ3; in the data active = inhibition above about 30%;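 note: 0% = vehicle wells and 100% = reference inhibitor control wells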
FBA Mtb inh – Mtb FBA enzyme inhibitors, primary screen, biochemical, fluorescence, strain H37Rv. Fructose-bisphosphate aldolase (Mycobacterium tuberculosis (strain ATCC 25618 / H37Rv)), …. purified M. tuberculosis FBA, fluorescence read-out. inhibition, % at 1 µM. 360,000 tested, 2.3% active. AID 588726, 2011; in the data active = inhibition above about 27%;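 note: 0% = vehicle and 100% = reference inhibitor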
Target sequence (P9WQA3 whole entry, looked up): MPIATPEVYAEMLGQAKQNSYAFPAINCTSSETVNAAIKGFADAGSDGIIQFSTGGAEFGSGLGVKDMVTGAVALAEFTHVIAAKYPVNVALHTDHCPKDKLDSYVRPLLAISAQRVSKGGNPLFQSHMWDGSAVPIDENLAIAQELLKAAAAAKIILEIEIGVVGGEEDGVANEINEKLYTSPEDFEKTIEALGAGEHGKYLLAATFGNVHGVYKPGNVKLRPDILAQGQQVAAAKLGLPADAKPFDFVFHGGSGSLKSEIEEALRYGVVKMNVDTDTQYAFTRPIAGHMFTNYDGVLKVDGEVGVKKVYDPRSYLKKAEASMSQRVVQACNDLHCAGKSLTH
* = called active by the depositor; i = inactive; · = not tested or not shown; + = active, no number. Hits are enriched below; roughly 4.2% of the tested compounds scored in any of these assays. Cut-off read from the data, not from the text of the source, unless noted: active = inhibition above about 30%; inactive = the rest.

SMILES	CCHF vOTU inh	GDH-TPI inh	RecA splice inh	FBA Mtb inh
O=c1oc2ccccc2cc1-c1nc2ccccc2o1	-309	60*	-73	+
CC(C)(CC1(C)NC(=O)NC1=O)OCc1ccccc1 (centres undefined)	-8	-1	·	-1
COc1ccc(C(=O)/C=C\N2CCOCC2)cc1	-8	33*	-3	-1
NNC(=S)NC1CC2CC1C1C=CCC21 (centres undefined)	-11	8	1	0
CCOC(=O)/C(C#N)=C1/C=CN(c2ccc(C)cc2)C=N1	11	43*	0	-6
Cc1c(N=C2NN=C(c3c[nH]c4ccccc34)CS2)c(=O)n(-c2ccccc2)n1C	1	50*	-1	0
CC(=O)c1ccc(N2CCN(S(=O)(=O)c3c(C)[nH]c(C)c3C(=O)N3CCCCC3)CC2)cc1	15	34*	-3	1
COc1ccc(/C(O)=C(\C#N)c2nc3ccccc3n2C)cc1OC	20	51*	-2	-4
CC(C)CC(=O)N1CCN(c2ccc([N+](=O)[O-])c(NCc3ccccc3)c2)CC1	31*	5	7	-11
Fc1ccccc1/C=N/Nc1ncnc2nc[nH]c12	26	28	-7	-2
Cc1cc(C)nc(NN2C(=O)/C(=C/c3ccccc3)SC2=S)n1	-2	34*	·	1
O=C(CN1C(=O)NC2(CCCCC2)C1=O)Nc1ccccc1N1CCCC1	4	2	·	6
CC(/C=N/n1cnnc1)=C\c1ccco1	8	39*	3	1
O=c1cc(-c2ccccc2)oc2ccccc12	2	0	·	-2
Cc1noc(/C=C/N(C)C)c1S(=O)(=O)N(C)CC(=O)NC1CCCCC1	11	51*	1	5
CC(OC(=O)c1nccnc1N)C(=O)Nc1ccc(S(=O)(=O)N2CCCC2)cc1 (centres undefined)	-118	8	-2	142*
Cc1ccc(C(C)C)cc1S(=O)(=O)NCc1ccccn1	3	5	4	0
Cc1ccc(/C=N/Nc2cc(C)nc(N3CCOCC3)n2)cc1	6	31*	-3	-2
CS(=O)(=O)N(CC(=O)N/N=C/c1cccc2c1OCCO2)c1ccccc1Br	1	5	1	15
Cn1c(O)c(N=NC(=N)N)c2ccccc21	8	40*	1	-2
COc1ccc(-c2cc(=Nc3ccc(C(=O)O)cc3)c3cc(C)ccc3o2)cc1	-147	9	3	+
O=C(c1[nH]c(C(F)(F)F)nc1-c1ccccc1)N1CCN(C(=O)C2CCCO2)CC1 (centres undefined)	-7	·	·	1
CSc1nc2nccc(-c3ccc(-c4ccccc4)cc3)n2n1	-18	20	2	153*
Cc1cc(C2C(C#N)=C(N)SC(N)=C2C#N)c(C)s1	·	11	0	5
COc1ccc(C(=O)N/C(=C\c2cn(C)c3ccccc23)C(=O)N2CCOCC2)cc1	6	32*	-2	2
SMILES	CCHF vOTU inh	GDH-TPI inh	RecA splice inh	FBA Mtb inh
O=C1NCCCc2c1oc1cc(Br)c(O)c(Br)c21	4	21	-13	-1
COC(=O)[C@@H]1[C@@H](C(=O)OC)C2(c3ccccc3-c3ccccc32)N(c2ccc(Cl)cc2)N1C#N	12	13	51*	0
C[C@H](CO)N1C[C@H](C)[C@@H](CN(C)S(=O)(=O)c2ccccc2F)Oc2ncc(C#Cc3cccnc3)cc2C1=O	10	5	·	0
CC(=O)OCCNc1cc(SC(C)C)c2nonc2c1[N+](=O)[O-]	-11	11	23	-4
COc1ccc(OCC(=O)NNC(=S)NC(=O)c2ccc(Br)o2)cc1	9	4	-3	-3
CCOc1ccc(OCC)c(S(=O)(=O)n2cnc(C)c2)c1	-2	-3	2	1
COc1ccc(/C=N/NC(=O)c2ccc(C)nc2)cc1O	-4	33*	0	1
CCOP(=O)(OCC)c1nc(/C=C/c2ccccc2)oc1NCc1ccccc1	-302	37*	-4	+
COc1ccc(NC(=O)C2Cc3c(-c4cccc(F)c4)ccnc3O2)cc1OC (centres undefined)	-4	12	·	3
Clc1ccc(-c2nc3ccc(Br)cn3c2Cc2ccsc2)cc1	13	·	·	1
CCOC(=O)/C(C#N)=C1\C=CN(C)C(C)=N1	3	42*	0	0
COC(=O)c1[nH]c(=O)c2ccccc2c1OCc1ccccc1	-5	7	4	3
CCOC(=O)C(=CNc1cc(OC)ccc1-n1cccc1)C(=O)OCC	-2	36*	2	13
COc1cccc(C(C(=O)NC2CCCC2)N(C(=O)c2ccco2)c2ccccc2)c1OC (centres undefined)	12	5	·	4
OCCN=Cc1c(O)[nH]c2ccccc12	-1	24	-1	-3
COc1cccc(-c2cc(N3CCN(C(=O)c4ccoc4)CC3)n3nc(-c4cccc(Cl)c4)cc3n2)c1	-6	9	·	2
COc1cc(/C=N/NC(=O)c2cnccn2)ccc1O	7	34*	-3	-4
O=C(Nc1ccc(Nc2ccncc2)cc1)c1ccc(Nc2ccnc3ccc([N+](=O)[O-])cc23)cc1	-19	39*	0	0
C=CCNC(=S)Nc1sc2c(c1C(=O)OCC)CC(C(C)C)OC2 (centres undefined)	-2	32*	0	1
COc1ccc(OC)c(N2CC(O)=C(c3nc4ccccc4s3)C2=N)c1	8	36*	-2	-2
O=c1cc(C(F)(F)F)c2cc3c4c(c2o1)CCCN4CCC3	1	1	-75	13
CN(CC(=O)Nc1ccccc1Cl)C(=O)Cn1cnc2ccccc2c1=O	3	-2	·	-2
O=S(=O)(N/N=C\c1ccccc1O)c1ccc(Cl)cc1	16	7	1	0
O=C(NCCN1CCOCC1)c1ccc(-c2ccccc2)cc1	·	1	-1	1
Nc1c(-c2ccc(Cl)cc2)cnn1-c1cc(C(F)(F)F)cc(C(F)(F)F)c1	2	8	0	+
CSc1nc(N)c2cn[nH]c2n1	-15	-4	·	1
CCOC(=O)c1[nH]c2ccc(OC)cc2c1NC(=O)c1ccc2c(c1)OCO2	-4	6	-1	-3
CCOc1ccc2c(c1)c(N=Nc1cccc(C(=O)O)c1)c(O)n2C	-18	10	7	-8
